# According to PubChem BioAssay:
# The source made the active and inactive calls.
# Assays:
# [1] = system: Human papillomavirus type 1a protein E7 (residues 44-93); experiment: small molecules binding HPV E7 44-93 – biochemical, small-molecule microarray, residues 44-93, 635 nm fluorescence, primary screen (AID 1108); details: fluorescence 635 nm, higher = more signal;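 note: E7 fragment applied at 1 µg/mL in TBST for 1 h at 4 C; score combines spot fluorescence with its signal to noise ratio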
# [2] = hepatitis C replication reporter changes, two-sided – Huh7 cells, luciferase reporter, HCV replication inhibitor project, primary screen (AID 1109); details: Huh7 HCV replicon luciferase reporter, 48 h; higher = more signal;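 note: huh7 hepatoma cells harbouring a luciferase neomycin HCV replicon reporter; luciferase luminescence as measure of HCV replicon replication; test concentration not given here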
# [3] = target: Left-right determination factor 2 (Homo sapiens) (UniProt O00292); experiment: small molecules binding LEFTY2 protein – biochemical, small-molecule microarray, 635 nm fluorescence scan, primary screen (AID 1110); details: higher = more signal
# [4] = target: Calmodulin-1 (Homo sapiens) (UniProt P0DP23); experiment: small molecules binding calmodulin-1 with EGTA – biochemical, small-molecule microarray, Cy5-labelled CALM1, profiling panel (AID 1111); details: Cy5-CALM1 binding fluorescence, higher = more signal;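 note: labelled calmodulin applied in Tris saline Tween buffer holding calcium plus EGTA and DTT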
# [5] = target: Calmodulin-1 (Homo sapiens) (UniProt P0DP23); experiment: small molecules binding Ca-loaded calmodulin-1 – biochemical, small-molecule microarray, Cy5-labelled CALM1, plus calcium, artefact control for SMM control-protein annotation, profiling panel (AID 1112); details: Cy5-CALM1 binding fluorescence, higher = more signal;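 note: score merges spot fluorescence with signal to noise from triplicate slides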
# [6] = probe aWnt5a binding to arrayed compounds – biochemical, biotinylated probe, 635/667 nm fluorescence, primary screen (AID 1113); details: small-molecule microarray, higher = more signal;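 note: score merges 667 nm fluorescence intensity with signal-to-noise per printed feature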
# [7] = probe aShh binding to arrayed compounds – biochemical, biotinylated probe, 635/667 nm fluorescence, primary screen (AID 1114); details: small-molecule microarray, higher = more signal;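 note: probe is biotin-labelled aShh protein from a stem cell growth factor screen; measures binding of labelled protein to compounds printed on the slide; score merges feature fluorescence at 667 nm with signal-to-noise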
# [8] = probe aNog binding to arrayed compounds – biochemical, biotinylated probe, 635/667 nm fluorescence, primary screen (AID 1115); details: small-molecule microarray, higher = more signal;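 note: probe is biotinylated aNog protein used at 0.15 µg/mL for 1 h at 4 C; z-score combines 667 nm fluorescence of each spot with its signal to noise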
# [9] = target: Torsin-1A-interacting protein 1 (Homo sapiens) (UniProt Q5JTV8); experiment: compound microarray binding of lysate hLAP1 – cell lysate, small-molecule microarray, COS7 lysate, 635/667 nm fluorescence, primary screen (AID 1116); details: 635 nm fluorescence, higher = more signal
# [10] = target: Alpha-bungarotoxin (Bungarus multicinctus) (UniProt P60615); experiment: compounds binding labelled alpha-BTX control protein – biochemical, small-molecule microarray, Alexa647 label, 635/667 nm fluorescence, artefact control for SMM control protein annotation, profiling panel (AID 1117); details: alpha-BTX-A647 binding fluorescence, higher = more signal
# Albumin (Bos taurus) = Albumin (Bos taurus) (UniProt P02769); experiment: compounds binding labelled BSA control protein – biochemical, small-molecule microarray, Alexa647 label, 635/667 nm fluorescence, artefact control for SMM control protein annotation, profiling panel (AID 1118); details: BSA-A647 binding, fluorescence 635 nm, higher = more signal;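 note: score merges 667 nm emission intensity and signal-to-noise per printed compound spot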
# [11] = probe aXIP binding to arrayed compounds – biochemical, NeuroSMM set, 635/667 nm fluorescence, primary screen (AID 1119); details: small-molecule microarray, higher = more signal, called active from +8 up or from −8 down;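 note: probe is the protein aXip251-270 applied at 1 µg/mL to compound-printed slides; binding of probe to printed compounds measured as 667 nm fluorescence plus signal to noise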
# [12] = probe aNOTCH3 binding on compound microarray – biochemical, small-molecule microarray, 635/667 nm fluorescence, primary screen (AID 1120); details: higher = more signal;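 note: probe is a biotin-tagged antibody raised against NOTCH3 rather than NOTCH3 protein; score merges spot fluorescence near 667 nm with spot signal to noise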
# [13] = probe aNOTCH2 binding on compound microarray – biochemical, small-molecule microarray, 635/667 nm fluorescence, primary screen (AID 1121); details: higher = more signal;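 note: score merges feature fluorescence read at 667 nm with its signal to noise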
# [14] = target: Carbonic anhydrase 2 (Homo sapiens) (UniProt P00918); experiment: compounds binding carbonic anhydrase 2 – biochemical, small-molecule microarray, Alexa647-labelled CAII, profiling panel (AID 1122); details: CAII-A647 binding fluorescence, higher = more signal
# [15] = COS7 lysate on small-molecule microarray, probe aHis, 635 nm (AID 1123); details: COS7 cell lysate, fluorescence, higher = more signal;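 note: z-score combines 667nm fluorescence intensity with signal-to-noise per printed compound spot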
# [16] = probe aLAP1 signal on lysate-treated microarray – cell lysate, small-molecule microarray, COS7 lysate, primary screen (AID 1124); details: probe aLAP1, fluorescence, higher = more signal;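 note: lysate comes from COS7 cells expressing LAP1 and is applied at 0.3 µg/mL; score merges spot fluorescence near 667 nm with signal-to-noise over triplicate slides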
# Sam68 (KHDRBS1) = experiment: compounds binding KHDRBS1 protein – biochemical, small-molecule microarray, 635 nm fluorescence, primary screen (AID 1125); details: higher = more signal;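 note: score merges 667 nm channel intensity with signal to noise over triplicate slides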
# [17] = system: Chordin-like protein 2 (CHRDL2); experiment: compounds binding chordin-like 2 – biochemical, small-molecule microarray, 635 nm fluorescence, primary screen (AID 1126); details: fluorescence 635 nm, higher = more signal;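 note: printed compound slides probed with Chrdl2 protein at 4 µg/mL for 1 h at 4 C; score merges 667 nm emission intensity with signal to noise over three replicate slides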
# [18] = target: Concanavalin-A (Canavalia ensiformis) (UniProt P02866); experiment: compounds binding concanavalin A lectin – biochemical, small-molecule microarray, Alexa647 label, 635 nm, artefact control for SMM control protein annotation, primary screen (AID 1127); details: ConA-A647 binding fluorescence, higher = more signal;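 note: z combines 667 nm emission intensity with signal-to-noise across three replicate slides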
# Chain of Concanavalin-A (Canavalia ensiformis) (P02866 whole entry, looked up): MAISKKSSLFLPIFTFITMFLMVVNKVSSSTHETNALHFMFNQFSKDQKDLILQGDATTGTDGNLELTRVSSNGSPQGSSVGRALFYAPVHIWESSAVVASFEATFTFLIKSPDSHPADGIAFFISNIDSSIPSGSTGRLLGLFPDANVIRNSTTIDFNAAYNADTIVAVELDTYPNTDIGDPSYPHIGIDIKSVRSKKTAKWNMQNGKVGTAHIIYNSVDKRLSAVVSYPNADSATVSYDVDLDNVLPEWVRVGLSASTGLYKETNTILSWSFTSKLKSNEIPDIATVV
# Chain of Torsin-1A-interacting protein 1 (Homo sapiens) (Q5JTV8 whole entry, looked up): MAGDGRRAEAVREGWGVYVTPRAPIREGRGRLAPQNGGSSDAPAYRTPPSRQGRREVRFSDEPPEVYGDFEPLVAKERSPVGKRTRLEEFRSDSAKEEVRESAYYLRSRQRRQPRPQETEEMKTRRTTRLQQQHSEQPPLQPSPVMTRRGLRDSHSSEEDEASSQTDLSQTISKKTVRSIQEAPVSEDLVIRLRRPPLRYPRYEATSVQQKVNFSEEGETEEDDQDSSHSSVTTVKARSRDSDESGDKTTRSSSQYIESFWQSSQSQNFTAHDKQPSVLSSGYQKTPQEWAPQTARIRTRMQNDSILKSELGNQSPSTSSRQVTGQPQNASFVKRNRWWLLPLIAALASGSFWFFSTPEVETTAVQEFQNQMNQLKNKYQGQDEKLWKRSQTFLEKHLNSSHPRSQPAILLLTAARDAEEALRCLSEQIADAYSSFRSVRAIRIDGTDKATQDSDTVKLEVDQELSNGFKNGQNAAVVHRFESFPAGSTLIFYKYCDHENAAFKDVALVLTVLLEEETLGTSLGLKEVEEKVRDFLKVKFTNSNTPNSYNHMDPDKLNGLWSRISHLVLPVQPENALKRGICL
# Chain of Albumin (Bos taurus) (P02769 whole entry, looked up): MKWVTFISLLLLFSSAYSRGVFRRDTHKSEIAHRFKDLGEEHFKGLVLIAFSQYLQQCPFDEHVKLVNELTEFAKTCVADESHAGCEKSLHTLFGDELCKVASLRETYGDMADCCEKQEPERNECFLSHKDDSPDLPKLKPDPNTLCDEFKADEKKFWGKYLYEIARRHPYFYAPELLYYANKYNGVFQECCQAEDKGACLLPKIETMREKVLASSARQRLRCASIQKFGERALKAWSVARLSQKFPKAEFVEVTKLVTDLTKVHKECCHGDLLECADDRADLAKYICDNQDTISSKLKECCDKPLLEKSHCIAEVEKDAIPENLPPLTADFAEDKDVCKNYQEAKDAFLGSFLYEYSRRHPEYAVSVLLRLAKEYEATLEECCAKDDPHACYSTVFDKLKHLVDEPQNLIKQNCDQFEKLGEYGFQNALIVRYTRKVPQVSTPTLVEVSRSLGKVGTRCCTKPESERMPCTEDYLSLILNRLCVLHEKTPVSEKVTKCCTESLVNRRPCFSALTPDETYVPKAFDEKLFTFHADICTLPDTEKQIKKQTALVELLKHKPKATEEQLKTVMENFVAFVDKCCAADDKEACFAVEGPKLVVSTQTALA
# Chain of Left-right determination factor 2 (Homo sapiens) (O00292 whole entry, looked up): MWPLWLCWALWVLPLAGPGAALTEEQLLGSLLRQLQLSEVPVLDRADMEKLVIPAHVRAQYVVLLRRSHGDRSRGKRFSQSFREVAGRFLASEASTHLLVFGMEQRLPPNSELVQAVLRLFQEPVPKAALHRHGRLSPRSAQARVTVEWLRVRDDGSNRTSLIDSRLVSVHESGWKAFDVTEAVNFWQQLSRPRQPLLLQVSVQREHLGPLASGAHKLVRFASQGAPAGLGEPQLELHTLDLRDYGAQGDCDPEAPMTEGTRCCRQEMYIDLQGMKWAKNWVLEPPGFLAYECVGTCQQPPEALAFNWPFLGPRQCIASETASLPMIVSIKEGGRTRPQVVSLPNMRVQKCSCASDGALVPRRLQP
# Chain of Alpha-bungarotoxin (Bungarus multicinctus) (P60615 whole entry, looked up): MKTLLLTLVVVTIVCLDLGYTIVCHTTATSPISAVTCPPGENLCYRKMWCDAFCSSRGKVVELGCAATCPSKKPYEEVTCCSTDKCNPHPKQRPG
SMILES,composite z-score [1],z-score [2],composite z-score [3],composite z-score [4],composite z-score [5],composite z-score [6],composite z-score [7],composite z-score [8],composite z-score [9],composite z-score [10],composite z-score (Albumin (Bos taurus)),composite Z-score [11],composite z-score [12],composite z-score [13],composite z-score [14],composite z-score [15],composite z-score [16],composite z-score (Sam68 (KHDRBS1)),composite z-score [17],composite z-score [18]
CCCC[C@@H]1C[C@H]1[C@@H](NC(=O)c1cccs1)c1ccc(C(F)(F)F)cc1,-0.47,-0.152,-0.45,-0.501,-1.05,-0.0334,0.214,0.277,-0.515,0.237,-0.999,-0.496 (inactive),0.0026,-0.0859,-0.195,-0.559,0.0126,-0.154,0.149,-0.162
NC(N)=NCCCn1cc(CNC(=O)[C@@H](N)Cc2ccccc2)nn1,-0.15,-0.332,0.566,-0.806,-0.458,-0.128,-0.0146,0.0472,0.984,0.0071,0.0958,0.79 (inactive),0.0126,-0.0279,0.948,0.96,0.155,-0.103,0.57,-0.739
O=C1O[C@@H](c2ccccc2)[C@@H](c2ccccc2)N2[C@@H](c3ccc(O)cc3)[C@]3(C(=O)Nc4ccc(C#CC5=CCCCC5)cc43)[C@@H](C(=O)NC[C@H](O)c3ccccc3)[C@H]12,1.4,-1.31,0.915,1.11,0.293,0.0964,-0.0769,0.654,1.52,0.774,0.375,0.486 (inactive),0.274,0.0556,0.401,2.1,0.553,1.31,1.13,1.05
COC(=O)c1c2oc(c1C(=O)OC)C(=O)N(Cc1ccccc1)Cc1cn(nn1)C[C@H](Cc1ccccc1)NC(=O)N[C@H](CO)CC2,0.196,-0.533,0.269,-0.201,-0.464,-0.0194,-0.367,-0.359,0.678,-0.129,0.784,0.535 (inactive),-0.0918,-0.14,0.778,0.87,0.487,0.636,0.369,0.861
CN(C)C(=O)C1N=C(c2ccc(OCCCO)cc2)N(c2ccccc2)O1 (stereo not given),1.41,-0.842,1.28,1.21,-0.0846,-0.0486,-0.0733,-0.461,0.81,0.741,0.0877,0.794 (inactive),0.147,0.0674,0.846,1.15,0.502,1.32,0.267,0.988
COc1ccc([Si](C)(C)[C@@H]2[C@@H](CC(=O)N3Cc4ccccc4C[C@H]3CO)O[C@]3(C(=O)N(C)c4ccccc43)[C@H]2C)cc1,0.215,-4.84,0.812,0.617,-0.0353,0.0102,0.123,-0.0692,0.907,0.794,0.63,1.22 (inactive),0.215,0.014,0.723,0.475,-0.0284,1.3,1.13,1.17
